What all share (assay): NCI-60 one-dose screen, 48 h (100 = growth as untreated, 0 = no growth, -100 = all killed)
Holding throughout (settings): 10 µM unless noted

For assay [1], the system named is SR leukemia.
Assay [2] has as its system RPMI-8226 leukemia.
Assay [3] relates to OVCAR-8 ovarian.
Assay [4] concerns OVCAR-5 ovarian.
The subject of assay [5] is OVCAR-4 ovarian.
In assay [6] the test system is SK-OV-3 ovarian.
In assay [7] the test system is IGROV1 ovarian.
Assay [8] concerns OVCAR-3 ovarian.
Assay [9] deals with HS 578T breast.
Assay [10] concerns NCI/ADR-RES ovarian.
The subject of assay [11] is T-47D breast.
The test system of assay [12] is BT-549 breast.
In assay [13] the test system is MDA-MB-435 melanoma.
Assay [14] relates to SW-620 colon.
Assay [15] relates to MCF7 breast.
The subject of assay [16] is HCT-116 colon.
The subject of assay [17] is HCC-2998 colon.
The subject of assay [18] is KM12 colon.
Assay [19] deals with MDA-MB-468 breast.

Compounds without any hit were thinned out: in the full panel of roughly 83,000, 20% have a hit.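 Plates (96-well) were seeded with cells, treated with compound at one concentration, and incubated for 48 hours before percent growth was determined.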 Values without a mark were called inactive. The source made the active and inactive calls. Rule for the calls: active = growth percent below 10; inactive = the rest.

For the molecule `Brc1ccc(-c2n(Cc3ccc4ccccc4c3)c(-c3ccccc3)c(-c3ccccc3)[n+]2Cc2ccc3ccccc3c2)cc1`, the growth is -36.8% (active) in assay [1]; -38% (active) in assay [2]; -77.4% (active) in assay [3]; -100% (active) in assay [4]; -83.3% (active) in [5]; -96.7% (active) in assay [6]. For the same molecule, the growth in [7] is -81.7% (active); in assay [8] it was -79% (active); in assay [9], -46.3% (active); in assay [10], -78.2% (active); in assay [11], -76.7% (active); in assay [12], -96.7% (active). Also, the growth in [13] is -91% (active); in [14], -86% (active); in [15] it was -69.8% (active); in assay [16], -97.9% (active); in assay [17], -88.9% (active); in [18], -93.4% (active). Further, in assay [19], the growth was -71.2% (active).

With `COc1ccc(-c2nc3ccc(C(=O)NN4C(=O)c5ccc([N+](=O)[O-])cc5C4=O)cc3[nH]2)cc1`, the growth is 89.1% in assay [1]; 80.9% in assay [2]; 97.5% in [3]; 88.6% in assay [4]; 101% in assay [5]; 94.8% in [6]. Besides, the growth was 101% in assay [7]; 115% in [8]; 104% in assay [9]; 102% in assay [10]; 97% in assay [11]; 105% in assay [12]. Further, the growth in assay [13] is 98.3%; in [14], 101%; in assay [15], 83%; in assay [16] it was 102%; in assay [17], 108%; in assay [18] it was 101%.

Take `C/C(=N\N=C\c1cc([N+](=O)[O-])ccc1Cl)c1ccc2c(c1)Nc1ccccc1S2`: the growth was 31.3% in assay [1]; 71.7% in assay [2]; 16.6% in assay [3]; 69.4% in assay [4]; -10.7% (active) in assay [5]; 40.4% in assay [6]. Besides, the growth in assay [7] was 40%; in assay [8] it was -4% (active); in assay [9] it was 27.1%; in assay [10] it was 55%; in [11], 29.7%; in [12], 63%. Further, the growth is 77.2% in assay [13]; 50% in assay [14]; 63.1% in [15]; 11.1% in assay [16]; 90.5% in [17]; 89.1% in assay [18]. Moreover, the growth in assay [19] was 34.1%.

For the molecule `COc1cc2oc(-c3cccc(C(=O)Nc4ccc(Cl)cc4)c3)cc(=O)c2c(OCCNC(=O)[C@H](CCC(=O)OC(C)(C)C)NC(=O)OC(C)(C)C)c1OC`, the growth in assay [1] is 72.9%; in [2], 78.1%; in assay [3] it was 100%; in [4], 107%; in [5] it was 93%; in assay [6], 102%. The growth in assay [7] was 89.9%; in [8], 110%; in assay [9], 92.6%; in assay [10] it was 91.5%; in assay [11], 78.7%; in assay [12], 100%. In addition, the growth in assay [13] was 100%; in [14], 112%; in [15], 83%; in [16], 95.6%; in [17], 118%; in assay [18], 102%.

With `S=c1c2ccccc2nc2n1CCc1c-2[nH]c2ccccc12`, the growth was 67.7% in [1]; 89.5% in [2]; 28.6% in assay [3]; 86.8% in [4]; 50.3% in assay [5]; 42.2% in assay [6]. For the same molecule, the growth in [7] is 48.2%; in assay [8] it was 67.2%; in assay [9], 8.23% (active); in [10], 49.6%; in assay [11], 37.2%; in assay [12] it was 49.9%. In addition, the growth in assay [13] is 88.6%; in assay [14], 80.9%; in assay [15] it was 43%; in [16], 48.7%; in assay [17] it was 64.9%; in assay [18], 80.9%.

Turning to `CCN(CC)CCOc1ccc(Nc2ncc3cc(-c4ccc(O)c(C#N)c4)c(=O)n(C)c3n2)cc1`, the growth in assay [1] is -8.11% (active); in assay [2] it was 65%; in [3] it was 92.8%; in assay [4] it was 88.2%; in assay [5], 89.3%; in assay [6], 64.7%. The growth in assay [7] was 46.9%; in assay [8] it was 83.7%; in [9] it was 76.5%; in [10] it was 114%; in [11], 36.5%; in assay [12], 112%. The growth is 29.9% in assay [13]; 110% in assay [14]; 16.8% in assay [15]; 32.9% in assay [16]; 111% in assay [17]; 72.4% in assay [18]. For the same molecule, in assay [19], the growth is 63.5%.

Consider `COc1cc(-c2nc3ccc(C)cc3[nH]2)ccc1OCc1nnc(-c2ccc(Br)cc2)o1`, for which the growth in assay [1] is -16% (active); in assay [2], -12.9% (active); in assay [3] it was 28.4%; in assay [4], 92.1%; in assay [5], 10.6%; in [6], 59.3%. Moreover, the growth in assay [7] is 64.2%; in assay [8], 39.1%; in assay [9], -4.08% (active); in assay [10], 71.4%; in assay [11] it was -14.6% (active); in assay [12], 23.8%. Further, the growth in assay [13] was 46.1%; in [14] it was 35.5%; in assay [15], 12.8%; in [16] it was 11.5%; in assay [17], 58.7%; in [18], 37.7%. In addition, the growth in [19] is -34.3% (active).

For `COc1cccc(-c2nc(Nc3ccc(S(N)(=O)=O)cc3)c3ccccc3n2)c1`, the growth in assay [1] was 23.6%; in assay [2], 6.94% (active); in assay [3], 35.5%; in assay [4], 72.5%; in assay [5], 35.1%; in assay [6], 73.5%. Also, the growth in assay [7] is 42.4%; in assay [8], 22.9%; in [9] it was 44%; in assay [10], 26.4%; in [11], 20.9%; in [12], 54.5%. The growth in assay [13] was 38.8%; in assay [14], 36.1%; in assay [15], 19.8%; in assay [16] it was 32.2%; in [17], 6.44% (active); in assay [18], 6.75% (active). Also, the growth in assay [19] is 24%.

The values above are taken from PubChem BioAssay (NCI).
